In ChEMBL document CHEMBL3988442, “University of Dundee, Small-Polar-MMV Screening Library” (2021):
Hit rate of the full screen: of about 66,000 compounds, about 960 (1.5%) showed an effect of 50% or more. For the sample, strong results were picked, then their nearest neighbours and some compounds at random.

Test system: Trypanosoma brucei
Assay: Trypanosoma brucei 72 hour study
Type: functional, organism-based
Set-up: scale not given: in the data most compounds retested in dose-response had high values

CC(=O)N1CCCC1c1cccc(Cc2ccccc2F)n1 (centres undefined)
Percent Effect (30.3 µM, […]): 99.36%

CN1CCC(c2cccc(Cc3ccccc3)n2)CC1
Percent Effect (30.3 µM, […]): 2.73%

CN1CCC(c2cccc(Cc3ccc(C(F)(F)F)cc3)n2)CC1
Percent Effect (30.3 µM, […]): 100.8%

CN1CCC(c2cccc(Cc3ccc(F)cc3)n2)CC1
Percent Effect (30.3 µM, […]): 22.86%

CN(C)C(=O)CN1CCC(c2cccc(Cc3ccc(F)cc3)n2)CC1
Percent Effect (30.3 µM, […]): -2.775%

CC(=O)N1CCCC1c1cccc(Cc2ccc(F)cc2)n1 (centres undefined)
Percent Effect (30 µM, 30.03 µM): 14.65%

CN(C)C(=O)CCc1cncc(C2CCCN2Cc2ccccn2)n1 (centres undefined)
Percent Effect (30.3 µM, […]): -6.842%

CC(=O)N1CCCC1c1cccc(NCc2ccccc2F)n1 (centres undefined)
Percent Effect (30.3 µM, […]): -16.97%

COCC(=O)N1CCCC1c1cccc(Cc2ccccc2F)n1 (centres undefined)
Percent Effect (30.3 µM, […]): -5.491%

CN1CCCC1c1cccc(Cc2ccc(F)cc2)n1 (centres undefined)
Percent Effect (30.3 µM, […]): 99.38%

CC(=O)N1CCCC1c1cccc(Cc2ccccc2Cl)n1 (centres undefined)
Percent Effect (30.3 µM, […]): 2.284%

CN(C)C(=O)CN1CCCC1c1cccc(Cc2ccccc2F)n1 (centres undefined)
Percent Effect (30.3 µM, […]): 100.6%

CN(C)c1nc(NCCCN2CCc3ccccc32)ncc1F
Percent Effect (30 µM, 30.03 µM): -2.481%

CC1CCN(c2ncc3c(n2)CN(Cc2cccc(F)c2)C3=O)CC1
Percent Effect (30 µM, 30.03 µM): -36.51%

Cl.c1cn(-c2cnc(C3CCCNC3)cn2)cn1 (centres undefined)
Percent Effect (30.3 µM, […]): -22.3%

Cc1ccnc(NC(=O)C2CCN(CCCn3ccnc3)CC2)c1
Percent Effect (30 µM, 30.03 µM): -9.272%

Cc1ncn(CCNC(=O)Nc2ccc(OC(F)(F)F)cc2)c(=O)c1C
Percent Effect (30 µM, 30.03 µM): -6.151%

Cc1cc(C2CCCN(Cc3nc(Cc4ccccc4)no3)C2)n[nH]1 (centres undefined)
Percent Effect (30 µM, 30.03 µM): -33.51%

Cc1ccc(CN2CCC3(CC2)CC(N2CCN(C)CC2)CO3)s1.O=C(O)C(F)(F)F.O=C(O)C(F)(F)F.O=C(O)C(F)(F)F (centres undefined)
Percent Effect (30.3 µM, […]): -296.4%

Cc1cncc(C(=O)N2CC[C@@]3(C[C@H](NS(C)(=O)=O)CCO3)C2)c1.O=C(O)C(F)(F)F
Percent Effect (30.3 µM, […]): -90.12%

CCN1CCCn2c(nc(CNC(=O)c3cnoc3C)cc2=O)C1.O=C(O)C(F)(F)F
Percent Effect (30 µM, 30.03 µM): 9.742%

CN(C)S(=O)(=O)N1CCCC(c2cccc(Cc3ccc(F)cc3)n2)C1 (centres undefined)
Percent Effect (30.3 µM, […]): 41.5%

CS(=O)(=O)N1CCCC1c1cccc(Cc2ccccc2F)n1 (centres undefined)
Percent Effect (30.3 µM, […]): 0.4351%

CN(C)S(=O)(=O)N1CCCC(c2cccc(Cc3ccc(Cl)cc3)n2)C1 (centres undefined)
Percent Effect (30.3 µM, […]): 99.29%

CN(C)S(=O)(=O)N1CCCC(c2cccc(Cc3ccccc3)n2)C1 (centres undefined)
Percent Effect (30 µM, 30.03 µM): -81.93%

CN1CCCC1c1cccc(Cc2ccccc2F)n1 (centres undefined)
Percent Effect (30.3 µM, […]): 101.4%

c1ccc(Cc2cccc(C3CCCN3C3CCOCC3)n2)cc1 (centres undefined)
Percent Effect (30.3 µM, […]): 101%

Fc1cccc(Cc2cncc(C3CCCN3C3CCOCC3)n2)c1 (centres undefined)
Percent Effect (30.3 µM, […]): 9.592%

c1ccc(Cc2cncc(C3CCCN3C3CCOCC3)n2)cc1 (centres undefined)
Percent Effect (30.3 µM, […]): -18.14%

CN(C)S(=O)(=O)N1CCCC(c2cccc(Cc3ccccc3F)n2)C1 (centres undefined)
Percent Effect (30.3 µM, […]): 46.46%

COCCCNc1c(-c2ccc(Cl)cc2)c(=O)c1=O
Percent Effect (30.3 µM, […]): 13.47%

O=C(c1cnccn1)N1CCCC(Cc2cccc3ncccc23)C1 (centres undefined)
Percent Effect (30.3 µM, […]): -10.31%

CN(C)C(=O)[C@@H]1CCO[C@@H]2CCN(CCOCc3ccccc3)C[C@H]21.O=C(O)C(F)(F)F
Percent Effect (30.3 µM, […]): -3.678%

CC(C)(C)c1nc(NS(=O)(=O)c2ccccc2F)no1
Percent Effect (30 µM, 30.03 µM): -17.01%

O=C(NCC1CC1)C1CCC2(CCN(C(=O)c3ccncc3)CC2)O1.O=C(O)C(F)(F)F (centres undefined)
Percent Effect (30.3 µM, […]): -42.23%

Cc1noc(C)c1CN1CCO[C@H]2[C@H](Oc3ncccc3F)CC[C@@H]21.O=C(O)C(F)(F)F.O=C(O)C(F)(F)F
Percent Effect (30 µM, 30.03 µM): -9.669%

CCCN(CCc1ccccn1)C(=O)CCc1cnn(C)c1
Percent Effect (30 µM, 30.03 µM): -34.35%

CCN(CC)Cc1ccc(C(=O)N2CCCC2Cn2cccn2)cc1 (centres undefined)
Percent Effect (10 µM): -13.25%

CCc1cnc(CN(C)C2CCN(CC(=O)Nc3nccs3)C2)o1 (centres undefined)
Percent Effect (10 µM): -37.99%

COc1ccc(N2Cc3nc(=O)n(Cc4cccc(F)c4)n3C2=O)cc1
Percent Effect (30 µM, 30.03 µM): -5.99%

CCN1CCn2c(C)cnc2C12CCN(C(=O)NCC(C)C)CC2.O=C(O)C(F)(F)F
Percent Effect (30.3 µM, […]): -30.2%

Cc1ccc(Cl)cc1NC(=O)C1CC(=O)N(Cc2ccccn2)C1 (centres undefined)
Percent Effect (30 µM, 30.03 µM): 8.87%

O=C(Nc1ccccn1)C1CC(=O)N(Cc2ccccn2)C1 (centres undefined)
Percent Effect (30 µM, 30.03 µM): -8.332%

COc1ncccc1NC(=O)C1CC(=O)N(Cc2ccccn2)C1 (centres undefined)
Percent Effect (30 µM, 30.03 µM): 55.04%

CC(C)(C)NC(=O)CCOc1cccc(F)c1
Percent Effect (10 µM): -74.47%

COc1ccccc1CN1CC[C@]2(C[C@@H](OC)CO2)C1.O=C(O)C(F)(F)F
Percent Effect (30 µM, 30.03 µM): -26.27%

Cc1nn(C)c2c(NCCCn3cccn3)nc(C(C)C)nc12
Percent Effect (30.3 µM, […]): -9.582%

COc1cc(C(=O)NCCc2ccc(OC)c(OC)c2)on1
Percent Effect (30.3 µM, […]): 8.881%

COc1cc(C(=O)NCCCc2ccccc2)on1
Percent Effect (30.3 µM, […]): 10.61%
